Here are results for 10 compounds from PubChem BioAssay (NCATS).

Assay [1] can be described thus: Cell Viability - LYMP2-020 (AID 986).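 Also: series mostly up to about 92 µM; plate controls were DMSO only for no effect and tetraoctylammonium bromide at 92 µM for full effect; nearly all actives have a fitted effect of over 55% in size.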 The essentials: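 Human lymphoblastoid LYMP2-020 cells (2500/well) preincubated 5 h at 37 C, then treated 24 h at 37 C. Viability measured as intracellular ATP by CellTiter-Glo luminescence after 30 min at room temperature; AC50 from Hill fits.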
A short description of assay [2]: Cell Viability - LYMP2-022 (AID 987).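 Also: 0% = DMSO alone and full effect = tetraoctylammonium bromide at 92 µM; nearly all actives have a fitted effect of over 55% in size.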 In outline:
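LYMP2-022 lymphoblastoid cells (2500/well, complete medium) were treated with compounds for 24 hours at 37 C; intracellular ATP was then read by CellTiter-Glo luminescence after 30 min at room temperature. AC50 values were derived from Hill-equation fits.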

Assay [3] can be described thus: Cell Viability - LYMP2-024 (AID 988).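 Also: plate controls were DMSO only for no effect and 92 µM tetraoctylammonium bromide for full effect; nearly all actives have a fitted effect of over 60% in size.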 In outline: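 Human lymphoblastoid LYMP2-024 cells (2500/well) rested 5 hr, then treated with compound for 24 hr at 37 C in complete medium. Viability was measured as intracellular ATP by CellTiter-Glo luminescence. AC50 values came from Hill-equation fits.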
Assay [4] can be described thus: Cell Viability - LYMP2-026 (AID 989). Also: % is scaled to controls: 0 for no effect and ±100 for the full control effect; nearly all actives have a fitted effect of over 50% in size. In outline: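 Human lymphoblastoid LYMP2-026 cells, 2500/well, exposed to compound 24 h at 37 C in complete medium. Viability as intracellular ATP by CellTiter-Glo luminescence; AC50 from Hill fits of qHTS concentration-response.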
The nature of assay [5]: Cell Viability - LYMP1-002 - Assay at 24 hr (AID 993). Also: % is scaled to controls: 0 for no effect and ±100 for the full control effect. The essentials:
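Human lymphoblastoid LYMP1-002 cells (2500/well) treated 24 h at 37 °C; viability as intracellular ATP by CellTiter-Glo luminescence. Tetraoctylammonium bromide as positive control; AC50 from Hill-equation fits of qHTS concentration-response.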

Assay [6] in a line: Cell Viability - LYMP1-002 - Assay at 40 hr (AID 994).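 Also: 0% = DMSO only and full inhibition = 92 µM tetraoctylammonium bromide; nearly all actives have a fitted effect of over 60% in size.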 The essentials:
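LYMP1-002 human lymphoblastoid cells (2500/well, complete medium) were treated with compounds for 40 hr at 37 C. Intracellular ATP was measured by CellTiter-Glo luminescence, and AC50 values came from Hill-equation fits of concentration-response data; tetraoctylammonium bromide was the positive control.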

The nature of assay [7]: qHTS Assay for Identification of Small Molecule Inducers of Hypoxia Response (AID 2120; active = well fitted curve in the direction sought with a large enough effect in the signal ratio, with a control signal flat, not every such curve was filed as active; the % refers to the signal ratio; also: 0% is about no effect). In outline: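 HRE-bla ME-180 cells in Opti-MEM with 0.5% dialyzed FBS, pre-plated 4-5 h, then compound titration for 17 h at 37 degrees Celsius. CCF4 loaded 2.5 h at room temperature; 460/530 nm ratio gave %Activity and AC50 for induction.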
The target of assay [8] is Estrogen receptor (Homo sapiens) (UniProt P03372). In words: qHTS assay for small molecule antagonists of estrogen receptor alpha signaling (AID 588513; active = well fitted curve in the direction sought with a large enough effect in the signal ratio, with a control signal flat, not every such curve was filed as active; the % refers to the signal ratio; also: % is scaled to controls: 0 for no effect and ±100 for the full control effect). The essentials:
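Beta-lactamase reporter, antagonist mode, HEK 293 GripTite cells; 0.5nM E2 stimulus, 18 h, 37 C; CCF4 dye 2 h RT; fluorescence. IC50 and efficacy from Hill fits, normalized to E2 and DMSO.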
On the technique in general: In qHTS, concentration-response curves come from the screen itself.

Assay [9] concerns the target Androgen receptor (Homo sapiens) (UniProt P10275). The assay is described as follows: qHTS assay for small molecule agonists of androgen receptor signaling (AID 588515; active = well fitted curve in the direction sought with a large enough effect in the signal ratio, with a control signal flat; the % refers to the signal ratio; also: % is scaled to controls: 0 for no effect and ±100 for the full control effect). The following applies: AR-UAS-bla HEK293, beta-lactamase ratio, agonist 16 h; stronger effect = higher value. In outline:
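EC50 and efficacy came from Hill fits of titrations (up to 92 uM) normalized to 30 nM R1881 as 100% and DMSO as 0%. Compound exposure was 16 h at 37 C on AR-UAS-bla HEK293 cells, with a 405/460/530 nm CCF4 fluorescence read.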

Assay [10] has the same target. In words: qHTS assay for small molecule antagonists of androgen receptor signaling (AID 588516; active = well fitted curve in the direction sought with a large enough effect in the signal ratio, with a control signal flat, not every such curve was filed as active; the % refers to the signal ratio; also: % is scaled to controls: 0 for no effect and ±100 for the full control effect). In outline: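 HEK293 AR-UAS-bla cells, 10% dialyzed FBS medium; cpd titration + R1881 10 nM final, 16 h 37 C; CCF4 2 h RT; FRET ratio; IC50/efficacy via Hill fit.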
Assay [11] concerns the target Bile acid receptor (Homo sapiens) (UniProt Q96RI1). In words: qHTS assay for small molecule antagonists of farnesoid X receptor signaling (AID 588526; calls by dose curve; also: % is scaled to controls: 0 for no effect and ±100 for the full control effect). In outline: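 Antagonist mode: titrated compounds tested against chenodeoxycholic acid stimulation (normalized to 50 uM CDCA and DMSO) in GeneBLAzer HEK293T cells for 16 h. Beta-lactamase read by CCF4 fluorescence; IC50 from Hill fits.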

Assay [12] has as its target Glucocorticoid receptor (Homo sapiens) (UniProt P04150). The assay is described as follows: qHTS assay for small molecule agonists of glucocorticoid receptor signaling (AID 588532; active = well fitted curve in the direction sought with a large enough effect in the signal ratio, with a control signal flat; the % refers to the signal ratio;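 also: 100% = dexamethasone at 0.1 µM and 0% = DMSO only wells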). The following applies: HeLa MMTV-bla, beta-lactamase ratio, agonist, 18 h; stronger effect = higher value; percent of dexamethasone control, DMSO zero. The essentials: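 Cells were plated and rested 3-5 h at 37 C, compounds were added in titration and incubated 18 h, then CCF4 substrate was loaded for 2 h at RT before reading blue/green fluorescence. EC50 came from Hill-equation fitting.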

For assay [13] the target is unchanged. In words: qHTS assay for small molecule antagonists of glucocorticoid receptor signaling (AID 588533; active = well fitted inhibition curve with a large enough effect in the signal ratio, with a control signal flat, not every such curve was filed as active; the % refers to the signal ratio; also: % is scaled to controls: 0 for no effect and ±100 for the full control effect). In outline: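 Antagonist-mode qHTS: compound titrations added to GRE-bla HeLa cells, then dexamethasone 2 nM final; 18 h, 37 C. CCF4 FRET fluorescence normalized to dexamethasone and DMSO; IC50 from Hill fit.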
For assay [14], the target named is Peroxisome proliferator-activated receptor gamma (Homo sapiens) (UniProt P37231). The assay is described as follows: qHTS assay for small molecule agonists of peroxisome proliferator-activated receptor gamma signaling (AID 588536; active = well fitted curve in the direction sought with a large enough effect in the signal ratio, with a control signal flat, not every such curve was filed as active; the % refers to the signal ratio;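 also: 0% = DMSO basal wells and 100% = rosiglitazone at 2 µM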). The essentials: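 GeneBLAzer PPAR-gamma-UAS-bla HEK293 cells in 1% charcoal/dextran-treated FBS medium were treated 16 h at 37 C with compounds. Beta-lactamase activity was read by CCF4 ratio (460/530 nm). Response was normalized to 2 uM rosiglitazone (100%) and DMSO, then Hill-fitted for EC50 and efficacy.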

For assay [15] the target is unchanged. The assay is described as follows: qHTS assay for small molecule antagonists of peroxisome proliferator-activated receptor gamma signaling (AID 588537; active = well fitted inhibition curve with a large enough effect in the signal ratio, with a control signal flat, not every such curve was filed as active; the % refers to the signal ratio;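 also: reporter cells co-stimulated with 50 nM rosiglitazone agonist during compound treatment; % of control where 0% means no effect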). In outline:
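PPARγ-UAS-bla HEK293 cells (3000/well) in 1% charcoal/dextran-stripped FBS are treated with compound, then stimulated with 50 nM rosiglitazone for 16 h at 37 °C. Read-out is CCF4 β-lactamase fluorescence after 2 h at RT. IC50 comes from Hill fits normalised to rosiglitazone and DMSO.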

Assay [16] addresses Vitamin D3 receptor (Homo sapiens) (UniProt P11473). The assay is described as follows: qHTS assay for small molecule antagonists of vitamin D receptor signaling (AID 588541; calls by dose curve). The essentials: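 VDR-UAS-bla HEK293T cells in 2% charcoal-stripped FBS were stimulated with 1-alpha,25-dihydroxyvitamin D3 (3 nM final) plus compound for 16 h at 37 C. The beta-lactamase CCF4 readout was normalized to 50 nM agonist and DMSO, and Hill fits gave IC50.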

For assay [17] the target is unchanged. The assay is described as follows: qHTS assay for small molecule agonists of vitamin D receptor signaling (AID 588543; calls by dose curve;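 also: 0% = DMSO basal and 100% = reference agonist control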). The essentials:
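β-lactamase reporter, VDR-UAS-bla HEK293T, agonist mode. Cells plated 5 h at 37 °C, compound titration 16 h at 37 °C, CCF4 dye 2 h RT, ratio 460/530 nm. Hill fit → EC50, efficacy vs 50 nM 1α,25-(OH)2D3.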

Assay [18] addresses Estrogen receptor (Homo sapiens) (UniProt P03372). In words: qHTS assay for small molecule agonists of estrogen receptor alpha signaling (AID 588514; calls by dose curve;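 also: 0% = vehicle only and 100% = reference agonist; nearly all actives have a fitted effect of over 70% in size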). In outline: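 ER-alpha-UAS-bla GripTite HEK293 cells, 5000/well in 2% charcoal/dextran-stripped FBS medium, treated with compound titrations 18 h at 37 C. CCF4 beta-lactamase read by fluorescence after 2 h RT; normalised to 20 nM 17-beta-estradiol (100%) and DMSO (0%), Hill fit for EC50 and efficacy.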

Assay [19] is described as follows: qHTS assay for small molecule antagonists of peroxisome proliferator-activated receptor delta signaling (AID 588535; active = well fitted inhibition curve with a large enough effect in the signal ratio, with a control signal flat, not every such curve was filed as active; the % refers to the signal ratio;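 as to max response: cells co-treated with a PPAR-delta agonist as stimulator during compound exposure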). The following applies: HEK293T PPARd-UAS-bla, beta-lactamase FRET ratio, 18 h; 460 nm channel. In outline:
(§1)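 Antagonist-mode beta-lactamase reporter (GeneBLAzer PPAR-delta-UAS-bla) in HEK293T cells, 2% charcoal/dextran FBS, 4000 cells/well. Compound titrations, 18 h at 37 C; CCF4 ratio read, IC50 and efficacy from Hill fits.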

The target in assay [20] is Peroxisome proliferator-activated receptor delta (Homo sapiens) (UniProt Q03181). Described as above. In outline:
as §1

Records with an inconclusive call do not appear. The source made the active and inactive calls. Unless noted, calls follow the shape of the dose curve; as a rule, active = well fitted cell-killing curve with a large enough effect; inconclusive = small, poorly fitted or top-dose-only effect; inactive = flat fitted curve, though single readings scatter.

Sequence of Estrogen receptor (Homo sapiens) (P03372 whole entry, looked up): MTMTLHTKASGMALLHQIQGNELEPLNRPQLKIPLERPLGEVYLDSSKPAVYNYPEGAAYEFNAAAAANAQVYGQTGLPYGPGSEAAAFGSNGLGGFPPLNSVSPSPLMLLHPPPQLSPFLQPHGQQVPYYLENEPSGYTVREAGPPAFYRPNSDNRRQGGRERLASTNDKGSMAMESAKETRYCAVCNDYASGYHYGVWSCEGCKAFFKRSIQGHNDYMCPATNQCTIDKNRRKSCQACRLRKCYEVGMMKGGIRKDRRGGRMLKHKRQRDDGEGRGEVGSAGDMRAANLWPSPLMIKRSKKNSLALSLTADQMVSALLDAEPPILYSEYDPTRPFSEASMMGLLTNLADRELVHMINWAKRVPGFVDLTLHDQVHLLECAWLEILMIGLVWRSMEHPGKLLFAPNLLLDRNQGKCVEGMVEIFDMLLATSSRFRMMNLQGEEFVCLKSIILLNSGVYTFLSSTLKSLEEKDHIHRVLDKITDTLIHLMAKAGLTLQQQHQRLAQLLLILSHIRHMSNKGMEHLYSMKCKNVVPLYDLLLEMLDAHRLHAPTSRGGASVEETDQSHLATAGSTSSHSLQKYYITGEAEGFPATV
Sequence of Peroxisome proliferator-activated receptor delta (Homo sapiens) (Q03181 whole entry, looked up): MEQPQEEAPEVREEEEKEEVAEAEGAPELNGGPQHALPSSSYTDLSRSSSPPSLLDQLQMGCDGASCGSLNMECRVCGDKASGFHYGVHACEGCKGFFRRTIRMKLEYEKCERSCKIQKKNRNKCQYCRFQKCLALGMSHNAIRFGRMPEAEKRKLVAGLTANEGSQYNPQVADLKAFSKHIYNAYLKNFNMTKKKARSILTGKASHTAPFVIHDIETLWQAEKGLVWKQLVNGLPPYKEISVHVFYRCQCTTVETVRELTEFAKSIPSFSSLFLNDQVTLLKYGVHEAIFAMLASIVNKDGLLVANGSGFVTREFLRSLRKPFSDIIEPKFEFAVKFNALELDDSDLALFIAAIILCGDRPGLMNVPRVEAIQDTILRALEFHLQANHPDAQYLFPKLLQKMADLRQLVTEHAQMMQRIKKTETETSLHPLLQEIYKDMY
Sequence of Peroxisome proliferator-activated receptor gamma (Homo sapiens) (P37231 whole entry, looked up): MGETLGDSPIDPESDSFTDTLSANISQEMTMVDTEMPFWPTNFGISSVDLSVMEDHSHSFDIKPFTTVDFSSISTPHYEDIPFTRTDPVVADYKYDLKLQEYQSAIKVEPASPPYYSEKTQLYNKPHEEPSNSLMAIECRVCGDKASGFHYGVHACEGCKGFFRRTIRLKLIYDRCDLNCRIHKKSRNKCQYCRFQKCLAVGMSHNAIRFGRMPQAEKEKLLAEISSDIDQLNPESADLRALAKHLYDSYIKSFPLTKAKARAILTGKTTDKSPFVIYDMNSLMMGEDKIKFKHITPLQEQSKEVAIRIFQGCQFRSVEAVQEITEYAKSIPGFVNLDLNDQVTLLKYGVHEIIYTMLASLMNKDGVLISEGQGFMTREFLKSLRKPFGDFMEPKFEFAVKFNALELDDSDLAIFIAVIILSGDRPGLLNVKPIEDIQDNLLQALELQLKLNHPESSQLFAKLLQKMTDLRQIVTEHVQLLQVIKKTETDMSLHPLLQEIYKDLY
Sequence of Vitamin D3 receptor (Homo sapiens) (P11473 whole entry, looked up): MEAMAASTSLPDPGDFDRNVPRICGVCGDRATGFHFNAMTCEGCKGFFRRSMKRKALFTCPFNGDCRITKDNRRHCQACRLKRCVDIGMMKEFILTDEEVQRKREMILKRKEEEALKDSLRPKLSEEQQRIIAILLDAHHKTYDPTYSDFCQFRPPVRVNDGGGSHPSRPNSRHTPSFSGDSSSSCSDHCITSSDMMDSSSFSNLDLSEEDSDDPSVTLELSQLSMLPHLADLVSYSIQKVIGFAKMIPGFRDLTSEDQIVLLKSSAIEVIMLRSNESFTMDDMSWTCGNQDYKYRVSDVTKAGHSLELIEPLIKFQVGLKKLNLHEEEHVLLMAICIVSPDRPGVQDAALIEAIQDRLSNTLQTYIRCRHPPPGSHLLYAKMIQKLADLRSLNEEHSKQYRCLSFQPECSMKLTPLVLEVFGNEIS
Sequence of Glucocorticoid receptor (Homo sapiens) (P04150 whole entry, looked up): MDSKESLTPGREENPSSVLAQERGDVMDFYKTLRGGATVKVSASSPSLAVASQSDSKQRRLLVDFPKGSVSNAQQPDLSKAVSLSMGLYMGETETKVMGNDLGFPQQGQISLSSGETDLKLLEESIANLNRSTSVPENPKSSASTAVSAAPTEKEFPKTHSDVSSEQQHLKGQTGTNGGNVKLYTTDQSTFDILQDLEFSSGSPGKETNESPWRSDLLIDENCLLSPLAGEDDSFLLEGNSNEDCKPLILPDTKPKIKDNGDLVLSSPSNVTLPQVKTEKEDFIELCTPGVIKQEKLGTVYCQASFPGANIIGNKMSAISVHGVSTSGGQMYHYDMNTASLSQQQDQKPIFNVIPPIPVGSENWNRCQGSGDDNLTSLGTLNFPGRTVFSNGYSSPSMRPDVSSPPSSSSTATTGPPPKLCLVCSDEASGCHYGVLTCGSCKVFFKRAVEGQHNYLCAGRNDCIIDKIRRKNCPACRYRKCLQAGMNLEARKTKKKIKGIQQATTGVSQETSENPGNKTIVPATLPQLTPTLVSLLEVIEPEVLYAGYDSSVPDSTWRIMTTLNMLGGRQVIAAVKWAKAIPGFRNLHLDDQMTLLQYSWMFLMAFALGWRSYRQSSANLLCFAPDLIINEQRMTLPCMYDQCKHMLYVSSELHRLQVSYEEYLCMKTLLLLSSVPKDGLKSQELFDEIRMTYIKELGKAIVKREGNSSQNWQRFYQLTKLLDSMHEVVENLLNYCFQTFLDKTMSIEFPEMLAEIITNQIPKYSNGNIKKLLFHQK
Sequence of Androgen receptor (Homo sapiens) (P10275 whole entry, looked up): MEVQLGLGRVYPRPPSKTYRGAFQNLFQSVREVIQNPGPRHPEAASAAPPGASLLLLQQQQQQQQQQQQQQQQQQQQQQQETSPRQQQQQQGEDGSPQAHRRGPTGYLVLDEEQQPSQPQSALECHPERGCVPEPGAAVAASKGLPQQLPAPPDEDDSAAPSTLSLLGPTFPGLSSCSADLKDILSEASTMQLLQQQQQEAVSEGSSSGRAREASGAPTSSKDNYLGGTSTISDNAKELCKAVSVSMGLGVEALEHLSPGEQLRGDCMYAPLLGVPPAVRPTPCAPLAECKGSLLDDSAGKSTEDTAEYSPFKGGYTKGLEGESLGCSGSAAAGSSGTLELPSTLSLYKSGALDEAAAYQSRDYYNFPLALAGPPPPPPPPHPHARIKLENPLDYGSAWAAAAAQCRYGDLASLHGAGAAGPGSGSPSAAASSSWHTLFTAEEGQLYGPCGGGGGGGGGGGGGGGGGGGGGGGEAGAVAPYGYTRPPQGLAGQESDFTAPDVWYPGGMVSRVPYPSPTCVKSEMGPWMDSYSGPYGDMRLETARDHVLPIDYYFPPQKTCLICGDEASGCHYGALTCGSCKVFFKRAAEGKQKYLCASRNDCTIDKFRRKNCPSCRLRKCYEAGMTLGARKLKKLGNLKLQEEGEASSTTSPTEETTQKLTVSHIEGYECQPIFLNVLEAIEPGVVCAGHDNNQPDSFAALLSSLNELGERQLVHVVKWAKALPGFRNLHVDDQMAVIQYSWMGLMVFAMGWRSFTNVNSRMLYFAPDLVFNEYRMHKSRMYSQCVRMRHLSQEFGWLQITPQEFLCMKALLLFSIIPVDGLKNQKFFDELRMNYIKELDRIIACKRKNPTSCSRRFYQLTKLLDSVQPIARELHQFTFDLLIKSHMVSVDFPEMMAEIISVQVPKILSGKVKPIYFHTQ
Sequence of Bile acid receptor (Homo sapiens) (Q96RI1 whole entry, looked up): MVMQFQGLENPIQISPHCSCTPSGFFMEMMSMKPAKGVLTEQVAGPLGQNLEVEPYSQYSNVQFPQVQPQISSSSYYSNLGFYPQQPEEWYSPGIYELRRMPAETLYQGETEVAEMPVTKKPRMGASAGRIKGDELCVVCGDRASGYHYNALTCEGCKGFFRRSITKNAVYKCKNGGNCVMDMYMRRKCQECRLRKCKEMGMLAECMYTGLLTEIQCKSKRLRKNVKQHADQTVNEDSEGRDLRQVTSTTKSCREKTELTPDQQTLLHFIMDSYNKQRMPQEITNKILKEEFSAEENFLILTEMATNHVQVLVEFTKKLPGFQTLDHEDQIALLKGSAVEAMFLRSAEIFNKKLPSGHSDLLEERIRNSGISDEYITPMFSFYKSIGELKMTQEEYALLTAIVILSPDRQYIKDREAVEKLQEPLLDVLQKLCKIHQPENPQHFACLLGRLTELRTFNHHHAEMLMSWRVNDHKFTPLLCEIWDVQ

As to `CC(C)c1ccccc1`, the Potency entry in assay [1], in assay [2], in [3], in assay [5] and in assay [6] was “inactive” each time. In addition, the compound was classed as inactive in assay [4], in [7], in [8], in [10], in [11] and in assay [13]. In addition, the compound was classed as inactive in [14], in assay [15], in assay [16] and in assay [17]. Moreover, the activation in assay [9] was -0.119% (inactive); in assay [12], -12.7% (inactive).

As for `COC(=O)CC#N`, the Potency entry in assay [1], in [2], in assay [3], in [5], in [6] and in [18] was “inactive” in each case. For the same compound, the compound was classed as inactive in assay [4], in assay [7], in assay [8], in [14], in assay [15] and in [16]. Also, the result in [17] was inactive.

For the compound `O=[N+]([O-])c1cccc(Cl)c1`, the Potency result in assay [1], in [2], in assay [5], in [6] and in assay [18] was “inactive” in each case. For the same compound, the compound was classed as inactive in assay [4], in assay [7], in [8], in [14], in [15] and in [16]. In assay [17], the compound was classed as inactive. In addition, in assay [19], the max response came to 4.21%.

For the compound `ClC/C=C/CCl`, the Potency entry in assay [2], in [6] and in assay [18] was “inactive” in each case. In addition, the call in [4], in assay [7], in assay [8], in [14], in [15] and in assay [16] was inactive. In addition, the call in [17] was inactive.

Regarding `CCC(C)(C)OC`, the Potency entry in assay [1], in assay [2], in assay [3], in assay [5], in [6] and in assay [20] was “inactive” each time. The compound was called inactive in [4], in assay [7], in [8], in [11], in assay [13] and in [14]. Besides, the result in [15] was inactive. In addition, the activation in [12] is -0.431% (inactive). In addition, the max response in assay [19] worked out at 12.9%.

Take `CCCCCCCCCCCCC1CO1` (stereo not given): the Potency entry in assay [1], in [5], in assay [6] and in assay [20] was “inactive” in each case. Moreover, the compound was called inactive in [4], in assay [7], in assay [8], in assay [11], in [13] and in [14]. The call in assay [15] was inactive. Moreover, the activation in assay [12] is 0.241% (inactive). Further, in assay [19], the max response is -13.1%.

As for `O=c1[nH][nH]c(=O)c2cc([N+](=O)[O-])ccc12`, the Potency result in [1], in [2], in assay [3], in assay [5], in assay [6] and in [20] was “inactive” in each case. For the same compound, the compound was called inactive in assay [4], in [7], in [8], in assay [13], in [14] and in [15]. The compound was called inactive in assay [16] and in assay [17]. Moreover, the activation in assay [12] was 0.885% (inactive). Also, in [19], the max response came to 10.6%.

As for `Nc1ccc(F)cc1F`, the Potency entry in assay [1], in assay [2], in assay [3], in [5], in [6] and in [20] was “inactive” each time. Also, the result in [7], in assay [8], in [13], in [14], in assay [16] and in [17] was inactive. For the same compound, the activation in assay [9] is 18.9% (inactive); in assay [12], -11.6% (inactive). In addition, the max response in assay [19] is -4.23%.

In the case of `C1COC1`, the Potency entry in assay [1], in assay [2], in assay [3], in [5], in assay [6] and in assay [20] was “inactive” throughout. Moreover, the outcome in assay [4], in [7], in assay [8], in [11], in assay [13] and in assay [14] was inactive. Besides, the outcome in assay [15], in [16] and in assay [17] was inactive. The activation is -10.3% (inactive) in [9] and 0.529% (inactive) in assay [12]. The max response in assay [19] was -21%.

With `Nc1cccc([N+](=O)[O-])c1`, the Potency entry in assay [1], in [2], in assay [3], in [5] and in assay [6] was “inactive” each time. Further, the compound was called inactive in assay [4], in assay [7], in assay [8], in [10], in assay [11] and in assay [13]. Further, the result in [14] and in assay [15] was inactive. The activation in assay [9] was -5.67% (inactive); in assay [12] it was 0.474% (inactive).
